HP1b chromo inh = HP1-beta chromodomain-methylated histone interaction inhibition | Potency, µM (top dose mostly 114 µM), for inactives: top-dose activity change, negative = inhibition, most hits filed as inhibitors | AlphaScreen HP1-beta / biotin-H3K9me3 peptide binding | actives 0.56% (n = 390,000); further: potency means the concentration at half of the fitted maximal effect; nearly all actives have a fitted effect of over 70% in size
Target sequence (P83916 whole entry, looked up): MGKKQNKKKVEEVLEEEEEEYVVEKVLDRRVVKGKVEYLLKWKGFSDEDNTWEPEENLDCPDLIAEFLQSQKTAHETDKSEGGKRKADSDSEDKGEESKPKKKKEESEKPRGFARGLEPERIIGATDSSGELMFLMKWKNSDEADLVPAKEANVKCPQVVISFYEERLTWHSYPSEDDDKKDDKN
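Compound inhibition of the preformed complex between 50 nM HP1-beta and 50 nM biotinylated H3K9me3 peptide was read by AlphaScreen. Buffer was PBS pH 7.4 with 0.01% Tween-20. Incubations ran 30 min at room temperature, with 10 ug/mL donor/acceptor beads.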
PI5P4K alpha inh = PI5P4K alpha (human) kinase inhibition | max response, % | P48426 | PI5P4Kalpha enzyme, ADP-Glo luminescence, 60 min; stronger effect = lower value | AID 652105 | actives 1.2% (n = 330,000); active means max response of -50% or lower; inconclusive means between -30% and -50%; inactive means -30% or higher; further: value at the top dose of about 77 µM; on the % scale 0 is the no-effect control and ±100 the full control effect
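Luminescence from ADP-Glo served as readout of PI5P4Kalpha activity in a qHTS format. Reaction: enzyme, substrate, compound, ATP at 5 microM final, 60 min at RT.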
BAZ2B inh = blocks human BAZ2B | Q9UIF8 | AlphaScreen BAZ2B-H3K14Ac peptide displacement | Potency, µM (series often up to 114 µM), without a hit: at the highest dose activity change, negative = inhibition, actives largely listed as inhibitors | actives 4.4% (n = 360,000) | AID 504333; further: potency means the concentration at half of the fitted maximal effect; on the % scale 0 is the no-effect control and ±100 the full control effect; nearly all actives have a fitted effect of over 60% in size
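Compounds, titrated to a top concentration of 110 uM, were incubated 30 min at room temperature with preformed BAZ2B/acetyl-K14 H3 peptide complex (50 nM each). Proximity signal was measured by AlphaScreen after 20 min with beads.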
JMJD2A Tudor = inhibitors of human JMJD2A Tudor domain; Potency, µM (titrated, usually from 114 µM), without a hit: at the highest dose activity change, negative = inhibition, actives largely listed as inhibitors; AID 504339; AlphaScreen JMJD2A-Tudor / H3K4me3 peptide binding; O75164; actives 4.4% (n = 390,000); further: potency means the concentration at half of the fitted maximal effect; on the % scale 0 is the no-effect control and ±100 the full control effect; nearly all actives have a fitted effect of over 50% in size
L3MBTL1 inh = L3MBTL1 (human) inhibition | Potency, µM (doses to about 57.1 µM), for the others: at the top dose activity, negative = inhibition, actives largely listed as inhibitors | actives 0.66% (n = 230,000) | AID 485360 | AlphaScreen L3MBTL1–H3K9me1 peptide binding | Q9Y468; further: potency means the concentration at half of the fitted maximal effect; on the % scale 0 is the no-effect control and ±100 the full control effect; nearly all actives have a fitted effect of over 60% in size
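First, the protein-peptide complex forms for 30 min at room temperature (L3MBTL1 50 nM, biotinylated H3K9me1 peptide 75 nM). Next, compounds are pin-transferred and incubated 30 min. Finally, AlphaScreen beads are added and read after 30 min.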
JMJD2E inh = blocks human JMJD2E demethylase activity; Potency, µM (top dose mostly 57.1 µM), for the others: at the top dose activity change, negative = inhibition, usual class: inhibitors; actives 1.6% (n = 230,000); JMJD2E catalytic domain, FDH-coupled NADH fluorescence (FDH is formaldehyde dehydrogenase); B2RXH2; active means well fitted inhibition curve with a large enough effect, not every such curve was filed as active; inconclusive means small, poorly fitted or top-dose-only effect, or another doubt; inactive means no such curve, though single readings can be large or run the other way;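 further: potency means the concentration at half of the fitted maximal effect; 0% = wells with enzyme and -100% = buffer wells without enzyme; nearly all actives have a fitted effect of over 50% in size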
Target sequence (B2RXH2 1-337 limits assumed): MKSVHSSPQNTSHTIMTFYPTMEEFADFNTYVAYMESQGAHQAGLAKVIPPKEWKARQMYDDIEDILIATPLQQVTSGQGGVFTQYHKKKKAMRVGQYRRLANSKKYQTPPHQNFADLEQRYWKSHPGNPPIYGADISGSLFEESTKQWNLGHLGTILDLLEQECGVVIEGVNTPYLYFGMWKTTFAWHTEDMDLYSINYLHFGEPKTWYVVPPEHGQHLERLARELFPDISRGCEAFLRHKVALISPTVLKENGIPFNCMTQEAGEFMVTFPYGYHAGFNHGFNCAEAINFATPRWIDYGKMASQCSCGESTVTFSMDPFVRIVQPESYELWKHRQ
Numbers without * were called inactive; ? = inconclusive; / = no result shown; [ ] = dose if it differs, or a comment. Sampled rows, rich in hits. Any-hit rate of the full collection: about 5.7%. Unless noted, the call rests on the fitted dose curve; in most records, active means well fitted inhibition curve with a large enough effect; inconclusive means small, poorly fitted or top-dose-only effect; inactive means no such curve, though single readings can be large or run the other way.

SMILES | HP1b chromo inh | PI5P4K alpha inh | BAZ2B inh | JMJD2A Tudor | L3MBTL1 inh | JMJD2E inh
CCC(C)NC(=O)c1nn(-c2ccc(C)cc2)c(=O)n(C)c1=O (centres undefined) | 13%[57 µM] | / | -1% | -18% | / | /
Cc1ccc(N(CC(=O)N2CCCC2)S(C)(=O)=O)c(C)c1 | 29% | -7 | 2% | -10% | 7% | /
CCOc1ccc(CCNC(=O)c2ccc(C)c(S(=O)(=O)N3CCOCC3)c2)cc1OCC | 21% | -3 | / | -11% | / | /
O=C(CSc1ccc(-c2ccco2)nn1)NC1CCCCC1 | 0% | ? | 50µM* | ? | / | ?
Cc1ccc(/C=C2\SC(=S)N(CC3CCCO3)C2=O)o1 (centres undefined) | 32µM* | ? | 32µM* | 35µM* | ? | ?
O=C(NC1CC(=O)N(c2ccc(Cl)cc2)C1)C1CCCCC1 (centres undefined) | -8% | / | 0% | -8% | / | /
O=C(Nc1ccc(Cl)c([N+](=O)[O-])c1)C(Sc1ccccc1)c1ccccc1 (centres undefined) | -19% | -4 | -38% | -31% | -1% | -1%
N#C/C(=C/c1ccc(-c2cc(C(=O)O)cc(C(=O)O)c2)o1)c1nc2ccccc2s1 | / | / | 56µM* | / | / | ?
CSc1nc2sc3c(c2c(=O)n1-c1ccc(C)c(Cl)c1)CCN(C(C)=O)C3 | 31% | / | 79µM* | -32% | / | /
CC(C)OP(=O)(CCP(=O)(OC(C)C)OC(C)C)OC(C)C | 26% | 7 | 4% | 4% | 10% | 4%
O=C1c2ccccc2NC(c2ccc(Br)o2)N1O (centres undefined) | 15% | / | -36% | 79µM* | -2% | /
Cc1nc2c3cc(F)ccc3n(Cc3ccccc3F)c2s1 | -22% | 5 | 50µM* | 23% | -2% | 0%
COc1ccc(C2=C(C)C(=NCCCN3CCN(c4cc(C)ccc4C)CC3)NS2(=O)=O)cc1 | 13% | / | -10% | -15% | / | /
COc1ccccc1OCc1cc(C(=O)NCc2ccc(N3CCCC3=O)cc2)no1 | 14% | 6 | -4% | -9% | / | /
O=C(O)c1ccc(/C=N/NC(=O)c2cc3c(ccc4ccccc43)o2)cc1 | 31% | -19 | 71µM* | ? | / | /
CCN(CC)S(=O)(=O)c1ccc(N/N=C/c2cc(OC)ccc2O)nc1 | 32% | 1 | -2% | -25% | -4% | 13µM*
Cc1ccccc1/C=N/n1c(-c2cc(-c3ccccc3)n[nH]2)n[nH]c1=S | 39% | -22 | 0% | ? | / | -2%
Cc1ccc(C(OCC(O)CNC(CO)C(O)c2ccc([N+](=O)[O-])cc2)c2ccccc2)cc1 (centres undefined) | ? | 7 | 50µM* | 40µM* | / | /
Cc1ccn2c(Nc3ccccc3)c(-c3c[nH]c4ccccc34)nc2c1 | ? | / | 10µM* | 22µM* | / | /
CC(C)(C)OC(=O)NCCCC[C@H](NC(=O)c1[nH]cnc1C(=O)Nc1ccc(Cl)cc1)C(=O)OC(C)(C)C | 38% | 11 | 1% | -26% | / | 22µM*
O=[N+]([O-])c1ccc(Nc2ccccc2O)c2nonc12 | ? | -11 | ? | 50µM* | ? | /
COc1ccccc1N1CCN(C(=O)c2cc3c(=O)oc4ccccc4c3s2)CC1 | 10% | / | 7% | -17% | / | /
CC(C)(C)c1cc(Cl)ccc1OCCOCCN1CCCC1 | -31% | 1 | ? | 20µM* | -2% | /
O=Cc1ccc(Sc2nnc(-c3ccccc3)o2)c([N+](=O)[O-])c1 | -30% | / | 45µM* | ? | / | 0%
CC(C)[C@H](NC(=O)[C@H](Cc1ccccc1)n1c(=O)[nH]c2ccccc2c1=O)C(=O)N[C@@H](Cc1ccccc1)C(=O)O | 29% | 7 | 4% | -13% | 37% | /
COc1ccc([N+](=O)[O-])cc1NC(=O)C1CCCN1S(=O)(=O)c1cccs1 (centres undefined) | -22% | -3 | 6% | -29% | 0% | /
CCCC(=O)Nc1ccc2nc(SCCOc3ccccc3)sc2c1 | 47% | / | ? | -9% | / | /
O=C1c2cccc3c([N+](=O)[O-])c(O)cc(c23)C(=O)N1Nc1ccccc1 | ? | -61* | ? | ? | -17% | 2%

Assay outcomes: PubChem BioAssay, National Center for Advancing Translational Sciences (NCATS)
